The panel holds about 79,000 compounds, 15% with a hit somewhere; the sample as a whole holds those more often. A number with no mark means an inactive call. The source made the active and inactive calls. Cut-off read from the data, not from the text of the source: active = growth inhibition above about 70%; inactive = the rest.
Legend:
[1] = NCI Yeast Anticancer Drug Screen. Data for the rad50 strain (AID 155);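 note: 0% = growth of vehicle-only cultures of the same strain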; conditions: S. cerevisiae rad50 strain growth inhibition, active compounds read high
Method in brief: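 Inhibition values express reduced yeast growth in compound-treated cultures relative to vehicle-treated controls.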

[2] = NCI Yeast Anticancer Drug Screen. Data for the mec2-1 strain (AID 157); conditions: S. cerevisiae mec2-1 strain, active compounds read high
Method in brief: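 Mutant yeast (mec2-1) grown with compound; growth inhibition relative to vehicle control reported.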

[3] = NCI Yeast Anticancer Drug Screen. Data for the sgs1 mgt1 strain (AID 161);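 note: 0% = growth of cultures given vehicle only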; conditions: S. cerevisiae sgs1 mgt1 strain, active compounds read high
Method in brief: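 This yeast growth screen uses a strain with defined DNA-repair lesions; compound-treated growth is compared with vehicle-treated growth.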

[4] = NCI Yeast Anticancer Drug Screen. Data for the cln2 rad14 strain (AID 165);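 note: 0% = growth equal to vehicle treated cultures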; conditions: S. cerevisiae cln2 rad14 strain, active compounds read high
Method in brief: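 Readout is yeast growth inhibition versus vehicle-treated controls, using a strain with cln2 and rad14 alterations exposed to compound.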

[5] = NCI Yeast Anticancer Drug Screen. Data for the bub3 strain (AID 167); conditions: S. cerevisiae bub3 mutant strain, active compounds read high
Method in brief: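 Steps: expose the mutant yeast strain to compound; grow alongside vehicle-treated cultures; measure growth; express inhibition against the vehicle cultures.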

[6] = NCI Yeast Anticancer Drug Screen. Data for the mlh1 rad18 strain (AID 175); conditions: S. cerevisiae mlh1 rad18 strain growth inhibition, active compounds read high
Method in brief: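 Genetically defined yeast (DNA repair-deficient) exposed to compounds; growth inhibition determined relative to vehicle.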

[7] = at 5.0 µM (retest, dose inferred, filed as 0.5)
[8] = at 50.0 µM (retest, dose inferred, filed as 5.0)

SMILES	growth inhibition [1, 7]	growth inhibition [1, 8]	growth inhibition ([1]; at 50.0 µM)	growth inhibition [2, 7]	growth inhibition [2, 8]	growth inhibition ([2]; at 50.0 µM)	growth inhibition [3, 7]	growth inhibition [3, 8]	growth inhibition ([3]; at 50.0 µM)	growth inhibition [4, 7]	growth inhibition [4, 8]	growth inhibition ([4]; at 50.0 µM)	growth inhibition [5, 7]	growth inhibition [5, 8]	growth inhibition ([5]; at 50.0 µM)	growth inhibition [6, 7]	growth inhibition [6, 8]	growth inhibition ([6]; at 50.0 µM)
COC(CNS(=O)(=O)c1ccccc1)[CH2][Hg][O]C(C)=O (configuration not stated)	1%	-1%	99.5% (active)	-3%	13%	98.8% (active)	-5%	19%	99.2% (active)	-4%	6%	99.1% (active)	2%	4%	99.2% (active)	-2%	11%	99.2% (active)
CCCCCc1cc(O)c(CCCC)c(O)c1	-107%	87% (active)	99.4% (active)	-39%	63%	99% (active)	-43%	90% (active)	99% (active)	-47%	32%	99.1% (active)	-56%	83% (active)	99.2% (active)	-92%	87% (active)	99% (active)
O=P(Oc1ccccc1)(Oc1ccccc1)Oc1ccccc1Cl	5%	0%	29.4%	3%	-8%	0.05%	-4%	4%	13.6%	0%	-14%	-6.1%	2%	28%	66.5%	-13%	-3%	51.6%
O=[N+]([O-])c1ccc(C(Br)Br)cc1	93% (active)	99% (active)	99.6% (active)	74% (active)	99% (active)	99.6% (active)	79% (active)	99% (active)	99.7% (active)	70% (active)	99% (active)	98.6% (active)	74% (active)	99% (active)	99.5% (active)	97% (active)	99% (active)	99.5% (active)
CC1(C)N=C(N)N=C(N)N1c1ccc(OCCCCNC(=O)Nc2ccc(S(=O)(=O)F)cc2)c(Cl)c1	-3%	96% (active)	98.3% (active)	-2%	97% (active)	99.3% (active)	-1%	98% (active)	99.4% (active)	-4%	98% (active)	97.3% (active)	-3%	98% (active)	98.8% (active)	-2%	99% (active)	99.1% (active)
CCCCCCCCCCCCCC(=O)O[C@H]1CC[C@H](NC(=O)[C@H](OC)[C@H](O)[C@@H](O)[C@H](O)/C=C/C(C)C)C(=O)NC1	-1%	93% (active)	88.1% (active)	4%	96% (active)	87.4% (active)	-2%	92% (active)	89.5% (active)	11%	93% (active)	71.5% (active)	4%	96% (active)	92.2% (active)	-1%	94% (active)	85.6% (active)
COc1ccc2nc3ccccc3c(NCCCCN(C)CCCl)c2c1	58%	86% (active)	77.2% (active)	23%	87% (active)	70.8% (active)	42%	99% (active)	83.9% (active)	34%	98% (active)	70%	46%	99% (active)	62.6%	61%	91% (active)	75.6% (active)
CC(C)c1oc(=O)cc2c1C(O)C1OC(=O)C3(C)C(O)C4OC4C2(C)C13 (configuration not stated)	8%	65%	31.9%	10%	81% (active)	-10.8%	10%	72% (active)	25.1%	19%	71% (active)	15.9%	2%	76% (active)	17.4%	11%	86% (active)	18.4%
COC(=O)c1ccc([As]=O)cc1N (configuration not stated)	2%	6%	98.7% (active)	1%	4%	99.5% (active)	-1%	4%	99.3% (active)	-2%	-6%	98.5% (active)	3%	2%	98.8% (active)	2%	7%	99% (active)
CCOP(=O)(OCC)/C(C#N)=C/c1ccc(Br)cc1	-14%	95% (active)	92.3% (active)	-14%	97% (active)	94% (active)	-18%	95% (active)	92.8% (active)	-20%	96% (active)	91.6% (active)	11%	97% (active)	91.8% (active)	-19%	97% (active)	92% (active)
O=C(N/N=C(/CCN1CCCC1)CC(c1ccccc1)c1c(O)c2ccccc2oc1=O)c1ccncc1 (configuration not stated)	15%	15%	83.3% (active)	-4%	-4%	80% (active)	-1%	-1%	85.1% (active)	-1%	-1%	82.3% (active)	0%	0%	81.3% (active)	14%	14%	81.2% (active)
O=P(CCP(=O)(c1ccccc1)c1ccccc1)(c1ccccc1)c1ccccc1.[Cl][Sn]([Cl])([c]1ccccc1)[c]1ccccc1	82% (active)	97% (active)	87.7% (active)	45%	99% (active)	90.1% (active)	91% (active)	98% (active)	88.5% (active)	32%	97% (active)	88.8% (active)	81% (active)	98% (active)	88% (active)	88% (active)	95% (active)	91.6% (active)
COC(=O)C1=C(C(=O)OC)C2(OC(C)=O)c3ccccc3-c3ccccc3C12 (configuration not stated)	72% (active)	98% (active)	90.2% (active)	92% (active)	99% (active)	93.5% (active)	43%	98% (active)	91.6% (active)	86% (active)	99% (active)	89.6% (active)	92% (active)	98% (active)	90.2% (active)	73% (active)	99% (active)	91.2% (active)
C[C@@H]1C[C@H]2CC[C@H](O2)[C@H](C)C(=O)O[C@@H](C)C[C@@H]2CC[C@@H](O2)[C@@H](C)C(=O)O[C@H](C)C[C@H]2CC[C@H](O2)[C@H](C)C(=O)O[C@@H](C)C[C@@H]2CC[C@@H](O2)[C@@H](C)C(=O)O1	64%	94% (active)	84.3% (active)	78% (active)	97% (active)	88% (active)	88% (active)	95% (active)	87.8% (active)	55%	83% (active)	81.6% (active)	62%	89% (active)	84.3% (active)	76% (active)	96% (active)	82.3% (active)
O=[As]c1ccc(O)c(O)c1 (configuration not stated)	11%	99% (active)	97% (active)	-4%	100% (active)	99.4% (active)	-4%	99% (active)	99.5% (active)	-9%	99% (active)	98.8% (active)	22%	99% (active)	99.2% (active)	6%	99% (active)	99.3% (active)
O=S(=O)(F)c1ccc(Cl)cc1	22%	97% (active)	85.5% (active)	4%	84% (active)	20.9%	9%	92% (active)	82.3% (active)	3%	90% (active)	49.7%	12%	97% (active)	70.9% (active)	13%	98% (active)	90.8% (active)
Cc1cc(N(CCCl)CCCl)ccc1CN1CCCN(Cc2ccc(N(CCCl)CCCl)cc2C)C1c1ccc(N(CCCl)CCCl)cc1	11%	97% (active)	66.2%	1%	99% (active)	21.6%	3%	98% (active)	86.8% (active)	-3%	98% (active)	21.4%	5%	88% (active)	30.8%	33%	97% (active)	97.2% (active)
N#CSCC(=O)O (tested in a mixture with another compound)	2%	-6%	0.5%	2%	4%	7.4%	3%	5%	5.85%	-4%	3%	25.1%	-3%	-3%	6.3%	0%	-6%	-7.75%
CC1(CO)C(O)CCC2(C)C1CCC1CC3CC12CCC3(O)CO (configuration not stated)	4%	87% (active)	-3.35%	65%	99% (active)	-18.8%	1%	80% (active)	19.1%	-13%	68%	-0.7%	-27%	77% (active)	-10%	14%	91% (active)	3.7%

Reference: PubChem BioAssay (NCI)
